Laboratory results as given in PubChem BioAssay.
Values without a mark were called inactive. Calls of active or inactive are those of the source.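 Rule for the calls: active = inhibition above the hit cutoff set in the earlier primary screen (cut at about 27% in these data); inactive = the rest.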

What follows are molecules tested against Protein phosphatase methylesterase 1 (Homo sapiens) (UniProt Q9Y570) (assay: PME-1 inhibitor activity retest, confirmation, biochemical, fluorescence polarization, FP-Rh probe, triplicate (AID 2171;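 note: 0% = enzyme with DMSO and 100% = wells lacking PME-1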)). Details: recombinant PME-1, FP-Rh probe fluorescence polarization; at 5.9 µM; active compounds read high.
Sequence of Protein phosphatase methylesterase 1 (Homo sapiens) (Q9Y570 whole entry, looked up): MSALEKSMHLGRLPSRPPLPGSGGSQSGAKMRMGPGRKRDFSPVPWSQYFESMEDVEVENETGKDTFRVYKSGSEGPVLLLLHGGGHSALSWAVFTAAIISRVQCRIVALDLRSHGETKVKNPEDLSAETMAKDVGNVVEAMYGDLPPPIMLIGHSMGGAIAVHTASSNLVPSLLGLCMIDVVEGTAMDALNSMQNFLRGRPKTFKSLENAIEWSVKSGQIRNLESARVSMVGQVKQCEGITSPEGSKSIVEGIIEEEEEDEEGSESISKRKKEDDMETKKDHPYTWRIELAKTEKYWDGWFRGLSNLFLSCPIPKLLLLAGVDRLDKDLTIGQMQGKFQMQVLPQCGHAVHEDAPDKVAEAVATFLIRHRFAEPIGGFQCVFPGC

SMILES | inhibition
Fc1cccc2sc(Nc3nnc(-c4ccccc4)o3)nc12 | 33% (active)
CCn1c(C)c(/C=N/Nc2nc3ccccc3s2)c2ccccc21 | 16.8%
CSc1ccc(C2Nc3cccc4cccc(c34)N2)cc1 | 36.5% (active)
N#Cc1ccc(Nc2nc(-c3ccc(O)cc3O)cs2)cc1C(F)(F)F | 51.9% (active)
Cc1ccc(C)c(-n2c3nc(=O)[nH]c(=O)c-3cc3cc([N+](=O)[O-])ccc32)c1 | 24.5%
Nc1cc(C(=O)O)c(N)c2c1C(=O)c1ccccc1C2=O | 96.8% (active)
Nc1n[nH]c(C2CC2)c1N=Nc1ccc(Cl)c(Cl)c1 | 20.6%
Oc1ccc(/C=N/Nc2ccnc3cc(Cl)ccc23)c(O)c1 | 19%
CC(Sc1nnc(NC2CCCCC2)s1)C(=O)Nc1ccc2c(c1)C(=O)c1ccccc1C2=O (stereo unspecified) | -4.4%
CC(C)(C)c1ccc(NC(=O)C2=CC=CN3CCS(=O)(=O)N=C23)cc1 | 9.34%
COc1ccccc1N1CCN(C(=O)C2CCN(S(=O)(=O)c3ccc(C)cc3)CC2)CC1 | 15.3%
CCOc1cc(-c2cc(-c3ccc(N)cc3)nc(N)c2C#N)ccc1O | 41.5% (active)
Cc1nn(-c2ccccc2)c2sc(-c3n[nH]c(=S)o3)cc12 | 43.8% (active)
Clc1ccc2[nH]c3c(c2c1)CCc1cn[nH]c1-3 | 21.1%
COc1cc2[nH]c3c(N4CCN(c5ccc(Cl)cc5)CC4)ncnc3c2cc1OC | 74.9% (active)
CCNc1ccccc1CP(=O)(c1ccccc1)c1ccccc1O (stereo unspecified) | 8.88%
